High-throughput results from PubChem.
SW480 rereplic: A quantitative high throughput screen for small molecules that induce DNA re-replication in SW480 colon adenocarcinoma cells; SW480 DNA re-replication, Hoechst DNA content imaging, 48 h; Potency, µM (doses to about 46.1 µM), for the others: at the highest dose re-replication activation, most hits filed as activators; 1.8% of 340,000 active; AID 624297, 2012; note: % of control where 0% means no effect; nearly all actives have a fitted effect of over 55% in size
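Quantitative HTS format with DMSO vehicle controls; 48 hr drug incubation at 37 C, then 40 min Hoechst staining and scanning imager measurement at 405 nm excitation.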
KB-3-1 tox: qHTS assay for MDR1-selective chemotherapeutics: Primary screen using the parental adenocarcinoma cell KB-3-1; KB-3-1 viability, CellTiter-Glo ATP luminescence, 72 h; AID 1347075, 2019; Potency, µM (top dose mostly 46.1 µM), usual class: cytotoxic; 1.4% of 400,000 active; note: % is set by controls: 0 for no effect and ±100 for the full control effect; nearly all actives have a fitted effect of over 60% in size
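Parental KB-3-1 viability, qHTS format: 72 h compound exposure, 37 °C; CellTiter-Glo; media-only wells and DMSO plates as controls; concentration-effect fits on corrected data.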
MCF10A rereplic: A quantitative high throughput screen for small molecules that induce DNA re-replication in MCF 10a normal breast cells. Potency, µM (top dose mostly 46.1 µM), inactives show at the highest dose activity, positive = re-replication, usual class: activators. MCF 10A DNA re-replication, Hoechst nuclear intensity, 48 h. AID 624296, 2012. 2.9% of 350,000 active; note: % of control where 0% means no effect; nearly all actives have a fitted effect of over 50% in size
HT1080 IDH1KD tx: qHTS for induction of synthetic lethality in tumor cells producing 2HG: qHTS for the HT-1080-IDH1KD cell line; AID 686971, 2013; Potency, µM (titrated, usually from 46.1 µM), without a hit: top-dose activity, negative = toxicity, usual class: cytotoxic; HT-1080 IDH1 knockdown viability, ATP luminescence, 48 h; 2% of 360,000 active;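 note: 0% = DMSO wells and -100% = cell-free medium wells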
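In this qHTS, HT-1080 cells depleted of IDH1 are exposed for 48 h at 37 °C to compound titrations. Toxicity is scored from CellTiter-Glo luminescence, with DMSO as full viability and medium alone as none.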
KB-V1 MDR tox: qHTS assay for MDR1-selective chemotherapeutics: Primary screen using the drug-selected MDR subline cells KB-V1 | KB-V1 MDR cells viability, CellTiter-Glo, 72 h | Potency, µM (highest dose often 46.1 µM), hits mostly cytotoxic | 3.4% of 400,000 active; note: % is set by controls: 0 for no effect and ±100 for the full control effect; nearly all actives have a fitted effect of over 60% in size
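Readout: CellTiter-Glo luminescence, 10 min after addition. Cells: KB-V1 MDR subline, 72 h at 37 degrees C with compound. Analysis: corrected, normalized data fitted to concentration-effect curves.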
HT1080-NT tox: qHTS for induction of synthetic lethality in tumor cells producing 2HG: qHTS for the HT-1080-NT fibrosarcoma cell line | 1.6% of 360,000 active | AID 686970, 2013 | Potency, µM (highest dose often 46.1 µM), for inactives: at the highest dose activity, negative = less viability, usual class: cytotoxic | HT-1080-NT fibrosarcoma viability, CellTiter-Glo ATP luminescence, 48 h;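 note: NT is the 2HG producing partner of a matched IDH1 knockdown line; 0% = DMSO-treated cells and -100% = media-only wells without cells; nearly all actives have a fitted effect of over 55% in size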
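Luminescent CellTiter-Glo readout after 48 hours of compound exposure at 37 degrees C defined viability of HT-1080-NT cells. Activity was normalized to DMSO wells and cell-free media wells; concentration-response curves were fitted and assigned curve classes.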
Numbers without * were called inactive; i = inactive; ? = inconclusive; . = no result shown; [ ] = remark or other dose. Sampled rows, rich in hits. Any-hit rate of the full collection: about 8%. Calls come from the whole dose curve; as a rule, active = well fitted curve in the direction sought with a large enough effect; inconclusive = small, poorly fitted or top-dose-only effect, or another doubt; inactive = no such curve, though single readings can be large; an effect the other way counts as inactive or inconclusive. Potency is the fitted concentration of half-maximal effect.

SMILES	SW480 rereplic	KB-3-1 tox	MCF10A rereplic	HT1080 IDH1KD tx	KB-V1 MDR tox	HT1080-NT tox
Cc1ccc(NC(=O)c2cc3ccccc3oc2=O)cc1S(=O)(=O)N(C)C	19%	i	-6%	5%	i	2%
Cc1ccc(C(=O)NC2CC2)cc1S(=O)(=O)N1CCOCC1	-5%	i	-7%	9%	i	2%
COc1ccc(CNn2c(-c3cccc(C)c3)nc3ccccc3c2=O)cc1OC	-1%	i	0%	8%	23µM*	0%
CCOc1ccccc1NC(=O)Cn1c(=O)c(OCC)nc2cnccc21	?	i	?	3%	i	5%
COCCn1c(SCC(=O)Nc2cc(C(C)(C)C)nn2-c2ccccc2)nnc1-c1ccncc1	-32%	i	-69%	-8%	16µM*	3%
COc1cc(-c2n[nH]c(=S)n2-c2cccc(C(F)(F)F)c2)cc(OC)c1OC	-4%	i	7%	9%	23µM*	9%
CCCN(C)C[C@@H]1OCCCC[C@@H](C)Oc2ccc(NC(=O)c3ccccc3)cc2C(=O)N([C@H](C)CO)C[C@@H]1C	.	4.6µM*	.	?	i	?
CCn1c(N2CCN(C(=S)NC)CC2)nc2ccccc21	-4%	i	19%	-21%[9.24 µM]	i	5%
COC(=O)CC(c1ccc(F)cc1)n1c(C)ccc1C (centres undefined)	9%[1.84 µM]	i	23µM*	-14%	i	-14%
CCOC(=O)N1CCN(/C=C(\C#N)c2nc3ccccc3s2)CC1	1%	i	?	-3%	23µM*	-19%
Cc1ccc(Cl)cc1N1CCN(C(=O)COc2ccc3c(c2)CCC3)CC1	20%	?	13µM*	?	i	?
Cc1ccc(-c2nn3c(C)nnc3c3ccccc23)cc1S(=O)(=O)NC(C)c1ccccc1 (centres undefined)	?	?	?	?	i	?
CN(c1ccccc1)S(=O)(=O)c1cccc(C(=O)NC2CCCC2)c1	1%	.	-4%	0%	.	-4%
Cc1ccccc1CS(=O)(=O)Cc1ccc(C(=O)NCCCN2CCOCC2)o1	-1%	i	-5%	3%	i	8%
COC(=O)c1cccc(NC(=O)/C=C/c2ccc3c(c2)OCO3)c1	-7%	5.8µM*	?	?	?	?
Cc1cc(-c2ccco2)n(CC(=O)O)n1	16%	i	22%	-2%	i	9%
CC(C)Cn1c(-c2csc3ccccc23)n[nH]c1=S	6%	i	11%	1%	16µM*	-4%
C=C(C(=O)c1ccccc1)C(C)CC(=O)c1ccccc1 (centres undefined)	21µM*	i	?	21µM*	i	-25%
CCCCNC(=O)CC1Nc2cc(C)c(C)cc2NC1=O (centres undefined)	.	i	.	.	i	.
COc1ccc(OC)c(/C=C2\SC(=S)N(Cc3cccnc3)C2=O)c1	16µM*	?	6.5µM*	17%	15µM*	5%
CC(C)C(=O)NC(NC(=S)Nc1cccc2cccnc12)C(Cl)(Cl)Cl (centres undefined)	2%	i	6%	-8%	23µM*	-8%
